# Assay results: ChEMBL document CHEMBL3988442, “University of Dundee, Small-Polar-MMV Screening Library” (2021)
# Hit rate of the full screen: of about 48,000 compounds, about 13,000 (27%) showed an effect of 50% or more. The list shows a part of the results.
# Tested on: Wolbachia pipientis
# Assay: Anti-Wolbachia Cell-Based Screen
# Format: functional
# Design: scale not given: in the data most compounds retested in dose-response had high values
# Conditions: 5 µM
row,Structure (SMILES),Percent Effect
1,Cc1cccc(-n2cc(C(=O)N3CCCC(n4ccnc4)C3)nn2)c1 (centres undefined),7.382%
2,Cc1nc(C(=O)N(C)C2CC(=O)N(Cc3ccccc3)C2=O)cs1 (centres undefined),-12.75%
3,CC(O)CN1CCN(C(=O)c2cccc3[nH]ncc23)CC1 (centres undefined),5.765%
4,Cc1cccc(C(=O)Nc2cccc3c2C(=O)NC3)n1,-5.114%
5,O=C(O)C(F)(F)F.O=C(O)C(F)(F)F.c1cncc(COCc2n[nH]c3c2CN(Cc2ccco2)C3)c1,1.979%
6,COCCn1cc(C(=O)N2CCCC2c2ccc(F)cc2)ccc1=O (centres undefined),-7.034%
7,O=C(O)Cn1nc(C2CC2)c2c(-c3cccs3)ccnc21,125.7%
8,Cc1ccc(-c2noc(CN3CC(n4cc(C)cn4)C3)n2)cc1,109%
9,CCCN1CCC(N2CCC(Cn3cc(C4CC4)nn3)CC2)CC1,-14.8%
10,Cc1cc(C(=O)N2CCCC2)ccc1NCc1nc(CC(C)C)no1,81.12%
11,Cc1nc(CN(C)Cc2nc(-c3ccccc3)no2)co1,-6.169%
12,Cc1c(NCc2cccc(C#N)c2)cccc1S(=O)(=O)NC1CC1,-25.48%
13,CC(C)C(C(=O)N1CCCN(c2cccnn2)CC1)n1cncn1 (centres undefined),101.3%
14,CCCc1cc(CNC(=O)C2CCOc3ccccc3C2)on1 (centres undefined),6.963%
15,CCn1ccnc1CN1CCN(CC(=O)NC(=O)NC2CC2)CC1,-16.24%
16,O=C(c1ccc[nH]1)N1CCc2cc(S(=O)(=O)N3CCOCC3)ccc2C1,106.5%
17,Cn1c(CO)nnc1SCc1c(F)cccc1Br,6.099%
18,CNC(=O)[C@@H]1CCO[C@@H]2CCN(CCc3ccccc3)C[C@H]21.O=C(O)C(F)(F)F,100.2%
19,Fc1cnc(N2CC[C@@H]3O[C@H](COCc4ccccn4)CC[C@@H]32)nc1.O=C(O)C(F)(F)F.O=C(O)C(F)(F)F,-8.752%
20,CN([C@@H]1CCC[C@@H](n2ccnc2)[C@@H]1O)S(=O)(=O)c1cn(C)cn1,87.13%
21,CCC(=O)N1CC[C@H]2[C@H](C[C@@H](Cn3cccn3)N2c2nccs2)C1.O=C(O)C(F)(F)F.O=C(O)C(F)(F)F,119.1%
22,CCc1nnc(SCC(=O)N2CCc3[nH]nc(C4CCC4)c3C2)o1,38.87%
23,O=c1n(CC2CCCCO2)nc(CC2CCNCC2)n1-c1ccccc1 (centres undefined),26.34%
24,COc1cc(N2CCN(Cc3ccc(C)o3)C(CCO)C2)nc(N)n1 (centres undefined),-10.52%
25,O=c1c2cccnc2cnn1CC(O)c1ccc(F)c(F)c1 (centres undefined),-16.55%
26,O=C(O)C(F)(F)F.O=C(O)C(F)(F)F.c1cnc(NCc2ncn3c2CN(Cc2cccnc2)CCC3)nc1,4.407%
27,CN(C)C(C(=O)N1CC(c2ccccn2)C1)c1cccc(F)c1 (centres undefined),0.3934%

row,Structure (SMILES),Percent Effect
1,CC(NCc1ccc(C(C)(C)C)cc1)c1ccc(S(C)(=O)=O)cc1 (centres undefined),2.046%
2,CNS(=O)(=O)c1ccsc1C(=O)OC,1.281%
3,O=C(c1cscn1)N1CCC2(CCN(S(=O)(=O)c3ccccc3)C2)C1 (centres undefined),-2.264%
4,Cc1c(NC(C)C(C)C)cccc1C(=O)NCc1cnn(C)c1 (centres undefined),6.886%
5,Cc1ncncc1C(=O)Nc1cnn(CC(=O)NC2CCCC2)c1,0.1635%
6,CSc1ncccc1C(=O)NCc1ccc(N(C)C)cc1,175.4%
7,CSc1ccc(-n2ccnc2-c2cc3n(n2)CCNC3)cc1,-5.547%
8,CC(C)N1CCC(CN2CCn3nc(CNC(=O)N(C)C)cc3C2)CC1,6.322%
9,Cc1nc(CCNC(=O)NC2CCCN(c3ncccn3)C2)cs1 (centres undefined),107.1%
10,Cc1cccnc1C(=O)N1CCC(Cc2cnc3[nH]ccc3c2)CC1,75.79%
11,Cn1c(Cn2ncc(N3CCCC3)cc2=O)nc2ccccc21,114.5%
12,Cn1c2c(ccc1=O)CC(NC(=O)Cc1ccsc1)CC2 (centres undefined),-9.793%
13,CN1CCC(c2cccc(Cc3ccc(F)cc3)n2)CC1,-5.274%
14,CCCC(=O)N1CC[C@@H]2[C@H](CC1)N(Cc1cccnc1)CCS2(=O)=O.O=C(O)C(F)(F)F.O=C(O)C(F)(F)F,-5.055%
15,CCOc1cc2c(cc1CN1CCC3(CC1)CNC(=O)C3)CCC2,89%
16,CCOC(=O)CN1CC(c2nc(-c3ccsc3)no2)C1.O=C(O)C(=O)O,-3.591%
17,Cc1ccc(C(C(=O)NC(C)(C)CN2CCCC2)N(C)C)cc1 (centres undefined),96.39%
18,CN(CCCNC(=O)c1cccc(OCC(N)=O)c1)CC(F)(F)F,0.5585%
19,O=C(CCN1CCCCO1)NCCSc1cnn[nH]1,-10.06%
20,Cc1nc(N(C)C)nc(N(C)CCc2ccncc2)c1C,13.66%
21,Cn1cc(N2C(=O)CC[C@@H]3[C@H]2CCN3C(=O)c2cscn2)cn1.O=C(O)C(F)(F)F,-22.63%
22,CN(Cc1ccon1)c1nc(-c2ccccn2)nc2c1CCNCC2,-7.259%
23,CC(=O)Nc1ccc(Cl)c(C(=O)N(C)C(C)c2nccs2)c1 (centres undefined),18.16%
24,CC(C)c1cc(COCCCC(=O)O)no1,94.89%
25,CC(C)c1nnc2n1CCN(CC(=O)N1CCc3ccccc3C1)C2,2.244%
26,CC(C)c1nsc(N2CCn3c(nnc3-c3ccccc3)C2)n1,-7.754%
27,CN(C)S(=O)(=O)N1CCC(C(O)c2ccc(Cl)cc2)CC1 (centres undefined),-7.887%
